Experimental findings from the supplement of paper PMC11172423 are described below.

Unmarked numbers belong to inactive results.

The test system of assay [1] is Falciformispora senegalensis CBS197.79. Description: growth relative to untreated control; higher = less inhibition, active = 20 or less. In short, it runs like this: (§1)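 In 96-well plates, suspended hyphal fragments of M. mycetomatis MM55 or F. senegalensis CBS197.79 were exposed to compound at 100 or 25 µM for 7 days at 37 °C. The suspension medium was colourless RPMI 1640 with L-glutamine and MOPS, adjusted to 68–72% transmission at 660 nm. Viability was measured with MTS (2 h, 490 nm) or resazurin (600 nm). Growth means metabolic activity compared with the untreated growth control after blank correction of both with medium plus dye.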

Assay [2] relates to Madurella mycetomatis MM55. The description is as above. An outline of the steps:
as §1

`O[C@@H](c1cc(C(F)(F)F)nc2c(C(F)(F)F)cccc12)[C@H]1CCCCN1`: the growth in assay [1] (25 µM) is 8.55% (active); in assay [1] (100 µM) it was 14.8% (active); in assay [2] (25 µM), 5.4% (active); in assay [2] (100 µM), 4.2% (active).
`CN(C)CCN1CCCN(c2ccnc3ccsc23)CC1`: the growth in assay [1] (25 µM) is 90.2%; in assay [1] (100 µM) it was 99.7%; in assay [2] (25 µM), 76%; in assay [2] (100 µM), 79.5%.
As for `Cc1nc2ccccn2c1C1(O)C(=O)Nc2c(Cl)cc(Cl)cc21` (centres undefined), the growth in assay [1] (25 µM) is 101%; in assay [1] (100 µM), 118%; in assay [2] (25 µM), 99.3%; in assay [2] (100 µM), 111%.
For `COCC[C@H](NC(=O)c1cc2ccc(C(F)(F)F)cc2[nH]1)c1ccccc1`, the growth in assay [1] (25 µM) was 95.1%; in assay [1] (100 µM), 92.9%; in assay [2] (25 µM), 30.3%; in assay [2] (100 µM) it was 52.2%.
The matching figures for `OC(Cn1cncn1)(Cn1cncn1)c1ccc(F)cc1F`: 106%, 105%, 76% and 4.95% (active).
The matching figures for `CCc1ccc2c(c1O)CCN(C)C2Cc1ccccc1Cl` (centres undefined): 78.3%, 27.8%, 21.4% and 6.23% (active).
The matching figures for `O=C(Nc1ncccc1O)c1ccc(N2CCOCC2)nc1`: 90%, 81.4%, 92.8% and 95.8%.
`Cc1ncc([N+](=O)[O-])n1CC(C)O` (centres undefined): the growth was 93.4% in assay [1] (25 µM), 100% in assay [1] (100 µM), 120% in assay [2] (25 µM) and 128% in assay [2] (100 µM).
As to `OCCN1CCN(CCCN2c3ccccc3Sc3ccc(C(F)(F)F)cc32)CC1`, the growth in assay [1] (25 µM) was 1.11% (active); in assay [1] (100 µM), 8.28% (active); in assay [2] (25 µM), 3.76% (active); in assay [2] (100 µM) it was 3.71% (active).
Consider `Cc1ccc(-c2cc(C(F)(F)F)nn2-c2ccc(S(N)(=O)=O)cc2)cc1`, for which the growth in assay [1] (25 µM) was 102%; in assay [1] (100 µM) it was 9.81% (active); in assay [2] (25 µM), 98%; in assay [2] (100 µM) it was 6.13% (active).
The matching figures for `NS(=O)(=O)c1cc2c(cc1Cl)NC=NS2(=O)=O`: 103%, 103%, 108% and 96.2%.
